target: T1, Eip93f (Drosophila melanogaster, UniProt Q9VD60 752-830); assay: FP; 33 mM phosphate pH 7.0, 90 mM NaCl, 0.01% Tween 20, 0.1 mM DTT, 0.5% agarose; room temperature; conditions: tags: N-GST (pGEX-6P-1, kept); dsDNA, one strand shown
T1 sequence: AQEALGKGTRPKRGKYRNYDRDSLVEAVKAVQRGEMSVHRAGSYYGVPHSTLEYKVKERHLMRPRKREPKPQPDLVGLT

Q: AATAGCCGAAAATCG was tested. Which binding signal did it give?
A: 1.22 Kd / Kd of best base at the position

Q: With CATAGCCCAAAATCG as the sequence, how does the binding signal read?
A: 1.29 Kd / Kd of best base at the position

Q: CATAGCCGAAAATGG was tested. Which binding signal did it give?
A: 1.42 Kd / Kd of best base at the position

Q: Which binding signal does the source give for TATAGCCGAAAATCG here?
A: 1.35 Kd / Kd of best base at the position

Q: For CAGAGCCGAAAATCG, which binding signal is on record?
A: 1.49 Kd / Kd of best base at the position

Q: CATATCCGAAAATCG was tested. Which binding signal did it give?
A: 1.8 Kd / Kd of best base at the position

Q: CATAGCCGAAAAACG was tested. Which binding signal did it give?
A: 1.54 Kd / Kd of best base at the position

Q: CATAGCCGTAAATCG was tested. Which binding signal did it give?
A: 13.1 Kd / Kd of best base at the position

Q: With CATAGCCTAAAATCG as the sequence, how does the binding signal read?
A: 1.82 Kd / Kd of best base at the position

Q: With CCTAGCCGAAAATCG as the sequence, how does the binding signal read?
A: 1.59 Kd / Kd of best base at the position

Q: How did the binding signal turn out when CATAGCCGACAATCG was run?
A: 20.2 Kd / Kd of best base at the position

Q: For CATAGCCGAATATCG, which binding signal is on record?
A: 2.21 Kd / Kd of best base at the position

Q: CATACCCGAAAATCG was tested. Which binding signal did it give?
A: 1.36 Kd / Kd of best base at the position

Q: CATAGCCGAGAATCG was tested. Which binding signal did it give?
A: 22.5 Kd / Kd of best base at the position

Q: With CATAGCCGAAAATCC as the sequence, how does the binding signal read?
A: 1.04 Kd / Kd of best base at the position

Q: How did the binding signal turn out when CATAGCCGAAACTCG was run?
A: 2.54 Kd / Kd of best base at the position

Q: With CATAGGCGAAAATCG as the sequence, how does the binding signal read?
A: 3.03 Kd / Kd of best base at the position

Q: For CAAAGCCGAAAATCG, which binding signal is on record?
A: 1.57 Kd / Kd of best base at the position

Q: Which binding signal does the source give for GATAGCCGAAAATCG here?
A: 1.29 Kd / Kd of best base at the position

Q: CGTAGCCGAAAATCG was tested. Which binding signal did it give?
A: 1.39 Kd / Kd of best base at the position

Q: For CATAGCCGAACATCG, which binding signal is on record?
A: 5.65 Kd / Kd of best base at the position

Q: CATAGCCGAAAATCA was tested. Which binding signal did it give?
A: 1.07 Kd / Kd of best base at the position

Q: How did the binding signal turn out when CATAACCGAAAATCG was run?
A: 1.73 Kd / Kd of best base at the position

Q: Which binding signal does the source give for CTTAGCCGAAAATCG here?
A: 1.14 Kd / Kd of best base at the position

Q: How did the Kd turn out when CATAGCCGAAAATCG was run?
A: ~14.5 nM

Q: CATAGCCGAAAGTCG was tested. Which binding signal did it give?
A: 2.41 Kd / Kd of best base at the position

Q: CATAGCCGAAAATTG was tested. Which binding signal did it give?
A: 1.35 Kd / Kd of best base at the position

Q: For CATAGCCGAAAACCG, which binding signal is on record?
A: 1.78 Kd / Kd of best base at the position

Q: Which binding signal does the source give for CATAGCTGAAAATCG here?
A: 4.47 Kd / Kd of best base at the position

Q: How did the binding signal turn out when CACAGCCGAAAATCG was run?
A: 1.26 Kd / Kd of best base at the position

Q: How did the binding signal turn out when CATAGCCGGAAATCG was run?
A: 7 Kd / Kd of best base at the position

Q: Which binding signal does the source give for CATAGACGAAAATCG here?
A: 3.01 Kd / Kd of best base at the position

Q: Which binding signal does the source give for CATCGCCGAAAATCG here?
A: 2.02 Kd / Kd of best base at the position

Q: How did the binding signal turn out when CATAGCCGAAGATCG was run?
A: 9.46 Kd / Kd of best base at the position

Q: CATAGCCGATAATCG was tested. Which binding signal did it give?
A: 12.1 Kd / Kd of best base at the position

Q: CATAGCAGAAAATCG was tested. Which binding signal did it give?
A: 23.3 Kd / Kd of best base at the position

Q: For CATAGCCGAAATTCG, which binding signal is on record?
A: 1.52 Kd / Kd of best base at the position

Q: How did the binding signal turn out when CATAGCGGAAAATCG was run?
A: 16.4 Kd / Kd of best base at the position

Q: Which binding signal does the source give for CATTGCCGAAAATCG here?
A: 1.02 Kd / Kd of best base at the position

Q: How did the binding signal turn out when CATAGTCGAAAATCG was run?
A: 1.92 Kd / Kd of best base at the position

— publication PMC5913336, “True equilibrium measurement of transcription factor-DNA binding affinities using automated polarization microscopy”
